The sample as a whole holds a higher share of hits than the screen did.
ROCK2 blocker – blocks human Rho kinase 2 activity | purified ROCK2, Kinase-Glo ATP depletion luminescence | inhibition, % at 6 µM | actives 0.35% (n = 60,000) | O75116;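 active means inhibition above the screen-wide mean inhibition plus 3 SD, cut at about 18% in these data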;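 further: plate controls were DMSO wells for no effect and Y-27632 control wells after no-enzyme background subtraction for full effect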
JNK3 blocker – blocks human JNK3 kinase activity; actives 0.61% (n = 60,000); purified JNK3 kinase activity, HTS; inhibition, % at 8 µM; P53779; in the data active means inhibition above about 17%;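 further: 0% = DMSO and 100% = reference inhibitor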
Target sequence (P53779 whole entry, looked up): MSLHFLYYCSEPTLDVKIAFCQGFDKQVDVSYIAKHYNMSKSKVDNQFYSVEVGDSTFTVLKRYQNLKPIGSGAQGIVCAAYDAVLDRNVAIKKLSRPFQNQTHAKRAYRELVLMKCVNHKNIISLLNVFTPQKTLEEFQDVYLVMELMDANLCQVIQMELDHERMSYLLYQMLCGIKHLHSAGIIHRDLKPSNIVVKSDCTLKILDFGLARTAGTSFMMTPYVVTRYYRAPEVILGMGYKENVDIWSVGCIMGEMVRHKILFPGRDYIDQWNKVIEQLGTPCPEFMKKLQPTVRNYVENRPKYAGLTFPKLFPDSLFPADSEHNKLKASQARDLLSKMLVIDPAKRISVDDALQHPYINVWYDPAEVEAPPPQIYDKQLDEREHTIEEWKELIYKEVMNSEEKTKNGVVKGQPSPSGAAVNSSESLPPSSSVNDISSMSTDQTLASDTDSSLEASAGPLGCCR
D1 allo mod – allosterically modulates the human D1 dopamine receptor; actives 5.9% (n = 58,000); HEK293 D1, CRE-luciferase, dopamine EC30 potentiation; actives deviate in either direction; P21728; AID 641; B-score at 10 µM;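 active means luminescence count or its row- and column-corrected plate score outside the 99.7% band of the plate's sample wells, on either side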
hDAT+cocaine – changed human dopamine transporter uptake under cocaine IC80 | Q01959 | B-score at 10 µM | actives 1.3% (n = 110,000) | LLC-PK1 hDAT cells, [14C]-dopamine uptake with cocaine IC80; actives deviate in either direction;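 active means Z score or B-score, a plate-position-corrected score, falls beyond the plate's 99.7% confidence bounds, in either direction; inactive means both scores lie inside the 99.7% bounds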;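 further: scored against the spread of the other compound wells on the same plate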
PKA kinase inh – blocks human protein kinase A activity. actives 0.1% (n = 65,000). PKA Kemptide phosphorylation, Kinase-Glo ATP luminescence. AID 524. inhibition, % at 6 µM;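 active means inhibition above the screen-wide mean inhibition plus 3 SD, cut at about 21% in these data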
Numbers without * were called inactive; nt = no result given.

SMILES | ROCK2 blocker | JNK3 blocker | D1 allo mod | hDAT+cocaine | PKA kinase inh
COc1cc(OC)cc(-c2cc3nc4c(c(N5CCN(c6ncccn6)CC5)n3n2)CCCC4)c1 | 2.5 | -1.9 | nt | 0.535 | 3.4
CCOc1ccc(-c2nc3c(s2)CCc2onc(-c4ccc(OC)cc4)c2-3)cc1 | nt | nt | nt | -1.16 | nt
O=C1CCCN1c1cccc(Br)c1 | nt | nt | nt | 0.276 | nt
CCOC(=O)C1=C(C)OC(N)=C(C#N)C1c1cc(C)sc1C (configuration not stated) | nt | nt | nt | -0.769 | nt
CCCc1cc2c(=O)c(-c3ccc4c(c3)OCCO4)c(C)oc2cc1OS(C)(=O)=O | nt | nt | nt | 2.76* | nt
CCCCN(C)C(=O)C1CCC(=O)N(c2cc(OC)c(OC)c(OC)c2)C1c1ccc(OC)cc1 (configuration not stated) | nt | nt | -0.856 | -8.44* | 3.8
C#CCOCCOCCOCCNc1nc(N2CCN(C(=O)C([C@@H](C)CC)n3cc(C(N)COC(=O)C(F)(F)F)nn3)CC2)nc(N2CCN(C(=O)C([C@@H](C)CC)n3cc(C(N)CC(C)C)nn3)CC2)n1 (some centres not stated) | nt | nt | nt | -0.344 | nt
CCC1=NN=C(c2ccc(F)cc2)C(c2c[nH]c3ccccc23)N1O (configuration not stated) | nt | nt | nt | -0.00107 | nt
CCS(=O)(=O)n1nc(-c2ccco2)nc1SC | nt | nt | nt | -0.0358 | 3.5
COc1cc(/C=N/NC(=O)COc2ccc(Cl)cc2)ccc1OS(=O)(=O)c1ccc(C)cc1 | nt | nt | nt | -8.28* | nt
Cc1ccc2c(CSc3nc4ccccc4c(=O)n3CCCO)cc(=O)oc2c1 | -3.0 | -3.5 | 1.69 | nt | -4.7
CC(C)N(C=O)C1(C(=O)NC2CCCCC2)CCCCC1 | 2.6 | 2.1 | -3.31* | 0.925 | 12.4
O=C1CCCC2=C1C(c1ccc(Cl)cc1)C1C(=O)c3ccccc3C1=N2 (configuration not stated) | nt | nt | nt | 2.6* | nt
O=C(NCc1ccco1)c1ccc2c(=O)n(Cc3ccco3)c(SCC(=O)N3CCCC3)nc2c1 | nt | nt | 0.235 | 2.2* | -3.1
Cc1ccc(SCc2nc(-c3ccccn3)no2)cc1 | 7.7 | 0.2 | nt | -0.32 | 8.0
CCOc1ccc(C(CCc2ccccc2)NC(=O)c2ccccc2F)cc1OCC (configuration not stated) | nt | nt | nt | -0.429 | nt
Cc1oc(-c2ccc(Cl)cc2)nc1CN1CCC(C(=O)N2CCc3ccccc3C2)CC1 | 3.7 | 3.1 | -0.632 | 2.64* | 9.6
CCn1c(=N)n(CCO)c2ccccc21 | -7.6 | -2.7 | -4.09* | -0.0154 | 4.2
COc1ccc2[nH]c(=O)c(CN(C(=O)c3ccccn3)C3CCCCC3)cc2c1 | 2.5 | 2.5 | 1.38 | 0.246 | 10.6
Cc1nc2c(c(=O)n1CCC(C)C)c1nc3ccccc3nc1n2Cc1ccc2c(c1)OCO2 | -6.4 | 0.5 | 8.83* | 0.0688 | -6.7
O=C(Nc1ccc(Cl)c(Cl)c1)N1CC=CCC1 | 3.6 | 6.3 | -0.291 | 0.268 | 9.2
COc1ccc(C(=O)Nc2cccc(C)c2)cc1 | -4.3 | 3.2 | -3.55* | 0.906 | 2.5
CCCCCCCCC[n+]1cccc2c3ccccc3ccc21 | nt | nt | nt | 3.17* | nt
CC(=O)c1cc2c(cc1NS(=O)(=O)c1ccc3c(c1)OCCO3)OCO2 | -0.1 | -0.5 | 4.09* | 0.112 | 2.9
CCC(c1ccccc1)c1nc(-c2ccccn2)no1 (configuration not stated) | 5.2 | -3.5 | -7.05* | 0.779 | 14.1
SMILES | ROCK2 blocker | JNK3 blocker | D1 allo mod | hDAT+cocaine | PKA kinase inh
CC1(C)CC2CC(C)(CN2C(=O)COc2cccc3ccccc23)C1 (configuration not stated) | nt | nt | nt | -0.262 | nt
Cc1ccc2[nH]c3c(NCc4ccco4)ncnc3c2c1 | 4.8 | 10.1 | -3.64* | 1.61 | 5.7
COc1ccc(OCC(=O)N2CCN(C(=O)c3ccccc3)CC2)cc1 | 2.2 | -3.0 | 0.144 | 1.2 | 8.5
Cc1ccnc(NS(=O)(=O)c2ccc(NC(=O)c3c(-c4ccccc4Cl)noc3C)cc2)n1 | nt | nt | nt | 0.96 | nt
CCCCCCC(c1c(C)n(C)n(-c2ccccc2)c1=O)c1c(C)n(C)n(-c2ccccc2)c1=O | 0.2 | -9.3 | -0.631 | 3.17* | -1.4
O=C(NCCc1csc(-c2ccc(C(F)(F)F)cc2)n1)c1cccs1 | nt | nt | nt | 2.06* | nt
COc1cccc(C(=O)Nc2nnc(C(C)C)s2)c1 | nt | nt | -3.29* | 0.45 | -0.1
c1ccc(-c2onc3cc4c(cc23)OCCO4)cc1 | 0.7 | 22.1* | 0.82 | 0.097 | 6.3
NC(=O)c1sc2nc3c(c(-c4cccnc4)c2c1N)CCC3 | nt | nt | nt | -9.05* | nt
O=C(CCCn1c(=S)[nH]c2ccccc2c1=O)NCc1ccco1 | 6.5 | 18.9* | -0.00598 | -1.08 | 8.0
N#C/C(=C(\O)c1ccco1)c1ccccn1 | 5.7 | 18.5* | nt | 0.0493 | 7.3
CN(C)c1ccc(C(=O)Nc2nc3c(s2)CCCC3)cc1 | 1.4 | -5.5 | -6.05* | -0.624 | -3.4
COc1cccc(C(C)NC(=O)Nc2cccc(C(F)(F)F)c2)c1 (configuration not stated) | nt | nt | nt | -2.3 | nt
O=C(CSc1nc2ccsc2c(=O)n1Cc1ccccc1)NCc1ccco1 | nt | nt | -2.23* | -0.0983 | 5.8
O=C(NCc1cccnc1)c1cc(-c2ccccc2)on1 | 2.0 | 6.1 | 0.206 | 3.64* | -2.9
COc1cc(C(CC(=O)N2CCCC2)c2c(OC)cc(OC)c3c(-c4ccccc4)cc(=O)oc23)cc(OC)c1OC (configuration not stated) | nt | nt | nt | 2.72* | nt
Cc1cc(S(=O)(=O)Nc2ccc(N(C)C)cc2)c(C)s1 | nt | nt | nt | 0.0643 | nt
CCn1cc(C(=O)N2CCN(C(=O)c3ccco3)CC2)c2cc(OC)c(OC)cc2c1=O | 8.7 | -4.2 | -0.441 | 0.706 | 8.7
c1cc(CNc2ccc3c(c2)OCO3)ccn1 | 6.1 | -13.7 | 0.379 | 0.21 | 13.0
Cc1cc2nc(NC3=NCN(Cc4cccnc4)CN3)nc(C)c2cc1C | 2.5 | 4.8 | -0.22 | nt | 7.0
N#Cc1sc2nc3c(c(-c4cccnc4)c2c1N)CCC3 | 3.5 | 0.7 | 5.2* | -1.39 | -1.8
COc1ccc(-c2cc3nc(C)cc(N)n3n2)cc1 | nt | nt | nt | -8.43* | nt
COc1cccc(N(CC(=O)NCCSc2ccc(Cl)cc2)S(C)(=O)=O)c1 | nt | nt | nt | -0.832 | nt
O=C(Nc1ccc2c(c1)OCCO2)NC1(C(F)(F)F)Oc2ccccc2O1 | -4.2 | -1.4 | -3* | -2.95* | -8.5
CN(C1CCCCC1)S(=O)(=O)c1ccc(-n2cnnn2)cc1 | -5.3 | -2.1 | 0.867 | -0.0234 | -10.8
SMILES | ROCK2 blocker | JNK3 blocker | D1 allo mod | hDAT+cocaine | PKA kinase inh
Cn1c(=O)c2c(nc(N3CCN(Cc4ccccc4)CC3)n2CCSc2ncccn2)n(C)c1=O | -1.5 | 1.6 | -0.136 | nt | -5.4
CCCc1cc(=O)oc2cc(OCC(=O)Nc3ccc4c(c3)OCCO4)ccc12 | nt | nt | nt | -0.00416 | nt
CCN(CC)c1ccc(NC(=O)c2cc(Cl)ccc2OC)cc1 | nt | nt | nt | 1.12 | nt
COc1cc(C2C3C(=O)N(c4ccccc4)C(=O)C3ON2c2ccccc2)cc(OC)c1OC (configuration not stated) | 6.4 | -3.5 | 0.53 | 0.429 | 13.7
Cc1ccc(S(=O)(=O)NCC(C)NS(=O)(=O)c2ccc(C)cc2)cc1 (configuration not stated) | 6.2 | 3.2 | -0.0171 | -8.22* | 10.5
COc1cc(-c2cc(C(=O)N3CCN(c4ccccn4)CC3)c3ccccc3n2)cc(OC)c1OC | 1.1 | -3.2 | -3.97* | 3.73* | 1.4
CC1CCCCC1NS(=O)(=O)c1ccc(S(=O)(=O)N2CCCC2)cc1 (configuration not stated) | -3.6 | -6.0 | 0.992 | -5.02* | -1.3

High-throughput results: PubChem BioAssay, several laboratories
